# Assay results from PubChem BioAssay AID1458 (National Center for Advancing Translational Sciences (NCATS), 2008).
# Hit rate of the full screen: of about 210,000 compounds, about 5,900 (2.8%) were called active. Inconclusive results (about 5%) are left out. Calls come from the whole dose curve; as a rule, active = well fitted activation curve with a large enough effect; inconclusive = small, poorly fitted or top-dose-only effect; inactive = no such curve, though single readings can be large or run the other way. Shown is part of a subset that was picked to be rich in actives. Where a call stands in place of a potency, no number is given.
# Experiment: qHTS Assay for Enhancers of SMN2 Splice Variant Expression; note: nearly all actives have a fitted effect of over 55% in size
# Details: HEK293 SMN2-luciferase splicing reporter, luminescence, 30-36 h; series mostly up to 46.1 µM
# In short: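 qHTS luciferase splicing reporter: luminescence rises when SMN2 exon 7 is included in transfected HEK293 cells. Compound exposure lasted 30-36 h at 37C, with 4.5 mM final sodium butyrate as control, followed by a ONE-Glo read.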
# Potency is the fitted concentration of half-maximal effect.
row,SMILES,Potency
1,COc1ccc(C2COC(=O)C2=N)c(NC(=O)c2ccccc2)c1 (stereo not given),inactive
2,COc1ccc(S(=O)(=O)NCCc2cc3ccc(C)c(C)c3[nH]c2=O)cc1,inactive
3,CCOc1ccc(N(Cc2ccccc2)C(=O)c2nc(S(C)(=O)=O)ncc2Cl)cc1,inactive
4,O=C(Cn1c(COc2ccccc2)nc2ccccc21)Nc1cc(Cl)c(Cl)cc1Cl,inactive
5,CN1C(=O)/C(=C/C=C2\SCCN2C)OC1=S,12.6 µM (active)
6,CCCN(CCC)c1ccc(C(O)c2nnc(-c3ccccc3)o2)cc1 (stereo not given),inactive
7,CCOC(=O)c1oc2ccc(S(=O)(=O)n3nc(-c4ccccc4OC)cc3N)cc2c1C,inactive
8,COc1ccc(-c2noc(CSc3nnc(-c4ccccc4)n3-c3ccc(F)cc3)n2)c(OC)c1,inactive
9,Fc1ccc2nc(Nc3nc4c(s3)CCCC4)sc2c1,14.1 µM (active)
10,S=C(c1ccc(-c2ccccc2)o1)N1CCCCC1,12.6 µM (active)
11,Cc1csc(SCC(=O)Nc2sccc2C#N)n1,12.6 µM (active)
12,O=C(Nc1ccc2c(c1)OCCO2)C1CCCN(c2ncccn2)C1 (stereo not given),3.98 µM (active)
13,Cc1nn(C)cc1CNC(=O)Nc1ccc(Cl)cc1,15.8 µM (active)
14,CCc1nc2c(cnn2-c2ccc(C)cc2)c(=O)n1-c1ccc(C)cc1,inactive
15,Cc1ccc(-n2ncc3c(=O)n(Cc4cccc(C(F)(F)F)c4)cnc32)cc1C,inactive
16,O=[N+]([O-])c1cc(Br)c(O)c(/C=N/Nc2nc3ccccc3s2)c1,inactive
17,O=C(CSCc1ccc(Cl)cc1)N1CCN(Cc2ccc3c(c2)OCO3)CC1,inactive
18,O=c1oc(-c2ccco2)nc2sc3c(c12)CCCCC3,14.1 µM (active)
19,Cc1ccc(CCNC(=O)Cn2c(-c3cccs3)cc3cc(F)ccc32)cc1,inactive
20,CCCCCn1c(=O)[nH]c2cc(C(=O)NCCN(C)CCCC)ccc2c1=O,inactive
21,Cc1ccc(Cl)cc1N1CCN(C(=O)CN2C(=O)COc3ccc(S(=O)(=O)N4CCOCC4)cc32)CC1,inactive
22,CNc1nc(Nc2ccc(C)c(Cl)c2)nc(N)c1[N+](=O)[O-],11.2 µM (active)
23,CCOC(=O)c1c(N)nn(C(=O)c2ccccc2)c1-c1ccccc1,inactive
24,NC(=O)Cc1nc2scc(-c3ccc(Cl)cc3)c2c(=O)[nH]1,inactive
25,COc1ccccc1CC(=O)Nc1ccc(F)cc1F,inactive

row,SMILES,Potency
1,COc1cc(/C=C2/C(=O)ON=C2C)ccc1OCc1ccccc1F,inactive
2,CCc1nccn1S(=O)(=O)c1cc(Br)ccc1Br,inactive
3,O=C(Cc1nn[nH]n1)NCCC1=CCCCC1,inactive
4,Cn1c(=O)c2c(nc(Oc3ccc(C#N)cc3)n2Cc2ccc(Cl)cc2Cl)n(C)c1=O,inactive
5,Cc1ccc(-c2csc(NC(=O)Cc3cccs3)n2)cc1C,inactive
6,CCC(=O)NC(=S)Nc1ccc(NC(=O)c2ccco2)c(Cl)c1,inactive
7,COc1ccc(NC(=O)CSC2=Nc3ccccc3C3=NC(CC(=O)NCc4ccccc4OC)C(=O)N23)cc1Cl (stereo not given),inactive
8,CCN(CC)C(=O)c1ccc(O)c(OC)c1,inactive
9,Cc1ccc(CN(C(=O)COc2ccc(Cl)cc2C)C2CCS(=O)(=O)C2)o1 (stereo not given),inactive
10,CCOc1cc(C2c3c(-c4ccc(Br)cc4)n[nH]c3C(=O)N2c2ccc(Cl)cc2)ccc1O (stereo not given),inactive
11,COc1ccccc1-c1cc2nc(C)c(CCC(=O)NC3CCCCC3)c(C)n2n1,inactive
12,CCOC(=O)c1cccc(NC(=O)C(Cc2ccccc2)NS(=O)(=O)c2cccc3nsnc23)c1 (stereo not given),inactive
13,CCOc1ccc(CNC(=O)c2cccc(Nc3nc4ccccc4n4nnnc34)c2)cc1OC,inactive
14,O=C(CN1C(=O)COc2ccccc21)Nc1ccc(F)cc1,inactive
15,COc1ccccc1CNC(=O)CCn1c(=O)c2ccccc2n(CC(=O)Nc2ccc(Br)cc2F)c1=O,inactive
16,COc1cccc2c1cc1c(=O)n(CC(=O)N3CCN(c4ccccc4)CC3)nc(C)n12,inactive
17,Cc1ccc2nc(/C(C#N)=C\c3ccc(OC(=O)c4cccs4)cc3)[nH]c2c1,inactive
18,Cc1cc(-c2csc(N)n2)c(C)n1Cc1ccccc1,inactive
19,COc1ccccc1-c1nnc(NC(=O)c2ccc3ncsc3c2)o1,14.1 µM (active)
20,O=C(Nc1ccc(Oc2ccccc2)cc1)c1ccco1,15.8 µM (active)
21,COc1ccc(-c2noc(COc3ccc(Cl)c(C)c3)n2)cc1,inactive
22,Cc1cccc(NC(=O)Cn2c(C(F)(F)F)nc3ccccc32)c1C,inactive
23,Cc1cc(C)nc(N/N=C/c2c(C)oc3ccccc23)n1,inactive
24,O=C(Nc1cccc(C(=O)N2CCCC2)c1)c1ccccc1,inactive
25,CCOc1ccc(CCNC(=O)c2csc3c2CCCCC3)cc1,inactive

row,SMILES,Potency
1,Cc1ccc(NC(=O)c2cccs2)cc1S(=O)(=O)N(C)C,inactive
2,COc1ccc(C=Nc2cccc3ncccc23)cc1,inactive
3,Cc1ccc(SCCC(=O)Nc2cc(C)on2)cc1,inactive
4,CC1CCN(c2nc3ccc(C(=O)N4CCN(c5ccccc5)CC4)cc3s2)CC1,inactive
5,Cc1nc2ccccc2cc1C(=O)N/N=C/c1ccc([N+](=O)[O-])cc1,inactive
6,CCCCCn1c(CCCNC(=O)c2ccccc2OC)nc2ccccc21,inactive
7,O=C(Nc1ccccc1)c1cc2ccccc2[nH]1,11.2 µM (active)
8,CCOC(=O)C(Cc1ccccc1)NC(=O)CCc1c(C)nc2c(c(C)nn2-c2ccc(C)c(C)c2)c1C (stereo not given),inactive
9,Cc1cccc(NC(=O)c2nnn(CC(=O)Nc3ccc(C(C)C)cc3)c2N)c1C,inactive
10,COc1ccc2[nH]c(=O)c(-c3noc(-c4ccc(F)cc4)n3)cc2c1,inactive
11,Nc1nonc1-c1noc(-c2ccc(Br)o2)n1,inactive
12,O=C(CCCn1c(SCC(=O)c2ccc(F)cc2)nc2ccccc2c1=O)NCc1ccco1,inactive
13,Cc1ccc(NC(=S)NC(=O)c2ccc(-c3ccccc3)cc2)c(C)c1,inactive
14,CCOC(=O)c1ccc(-c2ccc(/C=C(\C#N)C(=O)Nc3ccc(OCC)cc3)o2)cc1,inactive
15,CCNC(=O)CC1C(=O)N(c2ccc(F)cc2)C(=O)N1Cc1ccc(C)cc1 (stereo not given),inactive
16,O=C(Nc1ccccc1)c1cccnc1Nc1ccccc1,inactive
17,COc1ccc(NS(=O)(=O)c2ccc(NC(=S)NC(=O)CC(C)C)cc2)cc1,inactive
18,NC(=S)N/N=C/c1ccc([N+](=O)[O-])cc1,inactive
19,O=C(Nc1nc(-c2ccc(-c3ccccc3)cc2)cs1)c1cnccn1,inactive
20,Cc1cc(C)nc(NS(=O)(=O)c2ccc(NC(=O)c3cc(=O)c4ccc(C)c(C)c4o3)cc2)n1,inactive
21,CSc1ccc(C#N)cc1NC(=O)c1cccc(Cl)c1,inactive
22,Cc1nc2nc(SCC(=O)N(Cc3ccccc3)C(C)C)nn2c(C)c1Cc1ccccc1Cl,inactive
23,COc1ccc(C2CC(c3cccs3)=Nc3ccccc3S2)cc1OC (stereo not given),inactive
24,O=C1CC(c2ccc(F)cc2F)c2cc3c(cc2N1)OCO3 (stereo not given),inactive
25,C(=N\n1cnnc1)/c1cccnc1,inactive

row,SMILES,Potency
1,C/C(=N\NC(=O)c1ccccc1C)c1ccc(N2CCOCC2)cc1,inactive
2,CCCN1CCN(CCCNC(=O)Cn2nc(CC)n3c(cc4occc43)c2=O)CC1,inactive
3,CSc1ccc(NC(=O)Cn2nnnc2-c2ccccc2F)cc1,inactive
4,COc1cccc(NC(=O)N(Cc2cn(C)c3ccccc23)C2CCCCCC2)c1,inactive
5,O=c1[nH]c(CCl)nc2cc(-c3ccc(Cl)cc3)sc12,7.08 µM (active)
6,COc1ccc2c(c1)CCc1c(C(=O)Nc3cc(C)ccc3O)noc1-2,inactive
7,CCN1CCN(c2cc(C)c3cc(NC(=O)c4cc(Cl)ccc4OC)ccc3n2)CC1,inactive
8,Brc1ccc(C2CC(c3ccccc3)=Nc3ccccc3N2)cc1 (stereo not given),11.2 µM (active)
9,O=C(CN1C(=O)COc2ccc(S(=O)(=O)N3CCCCCC3)cc21)N1CCN(c2cccc(C(F)(F)F)c2)CC1,inactive
10,COc1ccc(C(=O)Nc2ccc(S(=O)(=O)NC(C)C)cc2)cc1,inactive
11,O=C(Cc1ccccc1)NC(=S)Nc1ccc(N2CCCCC2)cc1,inactive
12,Cc1ccc(NC(=O)CN2C(=O)C(c3ccc(F)cc3)=NC23CCCCCC3)c(C)c1,inactive
13,COC(=O)CSc1nccc(-c2cccs2)n1,inactive
14,c1csc(-c2nc(-c3ccncc3)no2)c1,15.8 µM (active)
15,O=C(Nc1cccc2cccnc12)c1cccc2c(Br)cccc12,inactive
16,CC1CCCN(c2ccc(C(=O)NCCc3ccccc3)cn2)C1 (stereo not given),11.2 µM (active)
17,CCCc1nc2c(c(=O)c3ccccc3n2C)c(=O)n1C1CCCCCC1,inactive
18,CCc1cccc(NC(=O)CSc2nccn2C)c1,inactive
19,COc1ccc(NC(=O)CC2COc3ccccc3O2)c(OC)c1 (stereo not given),inactive
20,COc1ccc(/C=C/C(=O)Nc2ccc(C34CC5CC(CC(O)(C5)C3)C4)cc2)cc1OC,12.6 µM (active)
21,FC(F)Oc1ccc(NC(=S)NCc2ccco2)cc1Cl,inactive
22,COc1ccc2nc(Nc3nc4cc5c(cc4s3)OCCO5)sc2c1,20 µM (active)
23,CCOc1ccccc1NC(=O)CCS(=O)(=O)c1cccc2nsnc12,inactive
24,COc1ccc(/C=C/c2noc(-c3ccccc3O)n2)cc1OC,inactive
25,CCCCOC(=O)CSc1ncnc2sc3c(c12)CCC(C)C3 (stereo not given),inactive

row,SMILES,Potency
1,CCn1cc(C(=O)NCc2ccccc2)c(=O)c2cc(S(=O)(=O)N3CCCCC3)ccc21,inactive
2,CCOC(=O)c1ccc(NC2=CC(c3ccc(OCC)cc3)N(c3ccc(C(=O)OCC)cc3)C2=O)cc1 (stereo not given),inactive
3,CCSc1ncc(Cl)c(C(=O)Nc2c(C(=O)c3ccccc3)oc3ccccc23)n1,inactive
4,COc1ccc(C(=O)N/N=c2\oc3ccccc3cc2C(N)=O)cc1,inactive
5,CN(c1ccc(C(=O)NCc2ccccn2)cc1)S(C)(=O)=O,inactive
6,O=C(Nc1ccc(Br)cn1)c1ccc([N+](=O)[O-])cc1Cl,7.08 µM (active)
7,Cc1cc(C)c2oc(C(=O)Nc3c(C(=O)Nc4ccccc4)oc4ccccc34)cc(=O)c2c1,inactive
8,COc1ccccc1NC(=O)C1=C(C)NC(=O)NC1c1ccc(C)s1 (stereo not given),inactive
9,COC(=O)c1nc2ccccc2s1,inactive
10,O=C(Nc1ccc(Cl)cn1)c1ccc2c(c1)OCCO2,2.51 µM (active)
11,Cc1cccc(NC(=O)c2ccc3ccccc3n2)n1,12.6 µM (active)
12,COc1cccc(OCCCN2CCCCCC2)c1,inactive
13,Cn1c(=O)c2c(nc(SCC(=O)Nc3ccc(F)cc3)n2Cc2ccc(Cl)cc2)n(C)c1=O,inactive
14,CCc1nn(CC(=O)N2CCN(c3ccc(Cl)cc3)CC2)c(=O)c2cc3occc3n12,inactive
15,C1=C(CCNc2ncnc3c2cnn3-c2ccccc2)CCCC1,12.6 µM (active)
16,O=C(CSc1cccc[n+]1[O-])c1ccc(-c2ccccc2)cc1,12.6 µM (active)
17,O=C(/C=C/c1ccc2c(c1)OCO2)NCc1ccc(F)cc1,inactive
18,COc1ccc(CNC(=O)Cn2nnc(-c3ccccc3F)n2)cc1,inactive
19,COc1cccc(-c2nc3cc(C)ccc3o2)c1,11.2 µM (active)
20,CCc1ccccc1NC(=O)N1CCC2(CC1)Oc1ccccc1C(=O)N2Cc1ccccc1F,inactive
21,O=c1n(Cc2cccc(C(F)(F)F)c2)c2ccccc2c2nc(-c3ccccc3)nn12,inactive
22,Cc1ccc(S(=O)(=O)c2nc(-c3ccco3)oc2SCC(=O)Nc2ccc(F)cc2)cc1,inactive
23,Cn1c(COc2ccccc2C(C)(C)C)nc2ccccc21,inactive
24,O=C(CSC(=S)N1CCOCC1)c1ccccc1,0.794 µM (active)
25,Cc1ccc(C(=O)NNC(=O)c2cccs2)cc1,inactive
